The source of these data is PubChem BioAssay (NCI).

Values joined by “and” are separate entries in the source; they are usually repeats but may differ in a detail not shown here. Equal entries are not always repeated. Compounds without any hit were thinned out: in the full panel of roughly 83,000, 20% have a hit.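 For each line, cells grew in 96-well plates with the test compound present at a single concentration for 48 hours.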 Active and inactive are the calls of the source. The calls were made as follows: active = growth percent below 10; inactive = the rest.

Common to all, as to experiment: NCI-60 one-dose screen, 48 h (100 = growth as untreated, 0 = no growth, -100 = all killed)
What all share (details): 10 µM unless noted

In assay [1] the test system is T-47D breast.
Assay [2] relates to BT-549 breast.
Assay [3] concerns MDA-MB-435 melanoma.
Assay [4] concerns SW-620 colon.
In assay [5] the test system is MCF7 breast.
The subject of assay [6] is HCT-116 colon.
The test system of assay [7] is HCC-2998 colon.
Assay [8] deals with KM12 colon.

Consider `CCCCCCCCN(CCCCCCCC)CC(O)c1cc(Cl)ccc1OC` (configuration not stated), for which the growth was 51% (inactive) in assay [1]; 102% (inactive) in assay [2]; 83.6% (inactive) in assay [3]; 67.2% (inactive) in assay [4]; 54.7% (inactive) in assay [5]; 35.7% (inactive) in assay [6]. Further, the growth in assay [7] was 51.7% (inactive); in assay [8], 61.8% (inactive).
Take `O=C1N=c2ccccc2=C1c1sc(=S)n(C2CC(=O)N(c3ccc(Cl)cc3)C2=O)c1O` (configuration not stated): the growth in assay [1] is 97.9% (inactive); in assay [2], 105% (inactive); in assay [3] it was 102% (inactive); in assay [4] it was 99.8% (inactive); in assay [5] it was 91.1% (inactive); in assay [6], 96.7% (inactive). For the same compound, the growth in assay [7] is 105% (inactive); in assay [8], 100% (inactive).
For the compound `C#CCOCC1CN(C)C(=O)O1` (configuration not stated), the growth in assay [1] is 126% (inactive); in assay [2] it was 131% (inactive); in assay [3] it was 101% (inactive); in assay [4] it was 97% (inactive); in assay [5], 90.2% (inactive); in assay [6] it was 119% (inactive). Also, the growth in assay [7] was 109% (inactive); in assay [8], 107% (inactive).
In the case of `Cc1ccccc1SSc1ccccc1C`, the growth was 101% (inactive) in assay [1]; 83.9% (inactive) in assay [2]; 110% (inactive) in assay [3]; 55% (inactive) in assay [4]; 56.1% (inactive) in assay [5]; 55% (inactive) in assay [6]. For the same compound, the results for the growth in assay [7] and in assay [8] were 128% (inactive) and 96.9% (inactive), respectively.
As to `O=C(/C=C\c1ccc(Cl)c(Cl)c1)c1ccccc1`, the growth in assay [1] is 77.4% (inactive) and 86.9% (inactive); in assay [2] it was 103% (inactive); in assay [3], 70.5% (inactive) and 100% (inactive); in assay [4] it was 31.9% (inactive) and 95.1% (inactive); in assay [5], 18.8% (inactive) and 28.2% (inactive); in assay [6], 22.7% (inactive) and 62.1% (inactive). Besides, the growth in assay [7] was 95.2% (inactive) and 104% (inactive); in assay [8] it was 96.6% (inactive).
Consider `OCCN1CCN(CC/C=C2\c3ccccc3Sc3ccc(Cl)cc32)CC1`, for which the growth is 48.6% (inactive) and 57.4% (inactive) in assay [1]; 67.5% (inactive) in assay [2]; -70.8% (active) and -44.4% (active) in assay [3]; -75.2% (active) and 0.592% (active) in assay [4]; 17.3% (inactive) and 4.22% (active) in assay [5]; -59.8% (active) and -45.1% (active) in assay [6]. In addition, the growth in assay [7] was -91.4% (active) and 12.7% (inactive); in assay [8] it was 2.71% (active) and 36.2% (inactive).
As for `CN(Cc1ccccc1)c1nc(Cl)c(C2CC(c3ccc4c(c3)OCO4)=NN2c2cc(Cl)cc(Cl)c2)s1` (configuration not stated), the growth in assay [1] was 86.1% (inactive); in assay [2], 104% (inactive); in assay [3] it was 97.2% (inactive); in assay [4] it was 99.1% (inactive); in assay [5], 78.2% (inactive); in assay [6] it was 87% (inactive). Also, the growth is 106% (inactive) in assay [7] and 98.5% (inactive) in assay [8].
Turning to `C=C1C(=O)O[C@H]2[C@H]1CC/C(COC(=O)NCCCCNC(=O)OC/C1=C/CC[C@@]3(C)O[C@H]3[C@H]3OC(=O)C(=C)[C@@H]3CC1)=C\CC[C@@]1(C)O[C@@H]21`, the growth in assay [1] is 9.48% (active); in assay [2] it was -40% (active); in assay [3] it was -25.6% (active); in assay [4], -27.8% (active); in assay [5], 9.53% (active); in assay [6], -65.2% (active). Also, the growth in assay [7] is 89.5% (inactive); in assay [8], 88.2% (inactive).
Consider `CC/C(=C(/c1ccc(O)cc1)c1ccc(OCCN2CCCCCC2)cc1)c1ccc(Cl)cc1`, for which the growth in assay [1] is 51.9% (inactive); in assay [2], 69.8% (inactive); in assay [3] it was 81.1% (inactive); in assay [4], 62.6% (inactive); in assay [5], 13% (inactive); in assay [6], -53% (active). The growth was 28.8% (inactive) in assay [7] and 38.2% (inactive) in assay [8].
Regarding `COc1cc2nc3cc([N+](=O)[O-])ccc3c(NCCNCC(C)(C)O)c2cc1OC`, the growth in assay [1] was -3.16% (active); in assay [2], -75.6% (active); in assay [3], -86.8% (active); in assay [4] it was -15.2% (active); in assay [5], -14.1% (active); in assay [6] it was -20.9% (active). Moreover, the growth was -53.3% (active) in assay [7] and -7.24% (active) in assay [8].
`COc1ccc(CCNC(=O)COc2cc3c(Nc4ccc(F)c(Cl)c4)ncnc3cc2OC)cc1OC`: the growth in assay [1] was 70% (inactive); in assay [2], 99.5% (inactive); in assay [3], 97.2% (inactive); in assay [4], 101% (inactive); in assay [5], 91.9% (inactive); in assay [6], 107% (inactive). The growth in assay [7] is 101% (inactive); in assay [8], 96.9% (inactive).
On to `Nc1nc(N)c2c(n1)NC(c1ccc(Cl)cc1)CC(c1cccc(Nc3ccncc3)c1)=N2` (configuration not stated), for which the growth in assay [1] was 77.6% (inactive); in assay [2], 110% (inactive); in assay [3] it was 42.7% (inactive); in assay [4], 30% (inactive); in assay [5] it was 49.4% (inactive); in assay [6] it was 21.9% (inactive). The growth was 72.1% (inactive) in assay [7] and 63.7% (inactive) in assay [8].
For `Cc1nn(-c2nc(-c3cc4ccccc4oc3=O)cs2)c(C)c1N=Nc1ccccc1`, the growth in assay [1] is 95.3% (inactive); in assay [2], 99.7% (inactive); in assay [3], 101% (inactive); in assay [4], 103% (inactive); in assay [5], 89.3% (inactive); in assay [6] it was 105% (inactive). Further, the figures for the growth in assay [7] and in assay [8] were 111% (inactive) and 100% (inactive), respectively.
On to `COc1cccc(NC(=O)c2sc3nc(C)c(C(O)c4ccccc4)cc3c2N)c1` (configuration not stated), for which the growth in assay [1] was 35.3% (inactive); in assay [2], 55.6% (inactive); in assay [3], 5.31% (active); in assay [4] it was 26.5% (inactive); in assay [5], 17.9% (inactive); in assay [6], 8.89% (active). The growth in assay [7] was 9.98% (active); in assay [8], 18% (inactive).
